# A number with no mark means an inactive call.
# How the values were obtained:
# Assay in all cases: log2 ratio of Biotin-Ahx-Ub-VS probe labelling (fragment/DMSO); higher = less target engagement (more negative = stronger competition), active = hit call of the paper (q ≤ 0.05, log2 ratio ≤ -1)
# Conditions in all cases: compound concentration: 200 uM; treatment time: 3 h
# USP19 = molecular target: T1, USP19 (UniProt O94966)
# T1 sequence (whole entry): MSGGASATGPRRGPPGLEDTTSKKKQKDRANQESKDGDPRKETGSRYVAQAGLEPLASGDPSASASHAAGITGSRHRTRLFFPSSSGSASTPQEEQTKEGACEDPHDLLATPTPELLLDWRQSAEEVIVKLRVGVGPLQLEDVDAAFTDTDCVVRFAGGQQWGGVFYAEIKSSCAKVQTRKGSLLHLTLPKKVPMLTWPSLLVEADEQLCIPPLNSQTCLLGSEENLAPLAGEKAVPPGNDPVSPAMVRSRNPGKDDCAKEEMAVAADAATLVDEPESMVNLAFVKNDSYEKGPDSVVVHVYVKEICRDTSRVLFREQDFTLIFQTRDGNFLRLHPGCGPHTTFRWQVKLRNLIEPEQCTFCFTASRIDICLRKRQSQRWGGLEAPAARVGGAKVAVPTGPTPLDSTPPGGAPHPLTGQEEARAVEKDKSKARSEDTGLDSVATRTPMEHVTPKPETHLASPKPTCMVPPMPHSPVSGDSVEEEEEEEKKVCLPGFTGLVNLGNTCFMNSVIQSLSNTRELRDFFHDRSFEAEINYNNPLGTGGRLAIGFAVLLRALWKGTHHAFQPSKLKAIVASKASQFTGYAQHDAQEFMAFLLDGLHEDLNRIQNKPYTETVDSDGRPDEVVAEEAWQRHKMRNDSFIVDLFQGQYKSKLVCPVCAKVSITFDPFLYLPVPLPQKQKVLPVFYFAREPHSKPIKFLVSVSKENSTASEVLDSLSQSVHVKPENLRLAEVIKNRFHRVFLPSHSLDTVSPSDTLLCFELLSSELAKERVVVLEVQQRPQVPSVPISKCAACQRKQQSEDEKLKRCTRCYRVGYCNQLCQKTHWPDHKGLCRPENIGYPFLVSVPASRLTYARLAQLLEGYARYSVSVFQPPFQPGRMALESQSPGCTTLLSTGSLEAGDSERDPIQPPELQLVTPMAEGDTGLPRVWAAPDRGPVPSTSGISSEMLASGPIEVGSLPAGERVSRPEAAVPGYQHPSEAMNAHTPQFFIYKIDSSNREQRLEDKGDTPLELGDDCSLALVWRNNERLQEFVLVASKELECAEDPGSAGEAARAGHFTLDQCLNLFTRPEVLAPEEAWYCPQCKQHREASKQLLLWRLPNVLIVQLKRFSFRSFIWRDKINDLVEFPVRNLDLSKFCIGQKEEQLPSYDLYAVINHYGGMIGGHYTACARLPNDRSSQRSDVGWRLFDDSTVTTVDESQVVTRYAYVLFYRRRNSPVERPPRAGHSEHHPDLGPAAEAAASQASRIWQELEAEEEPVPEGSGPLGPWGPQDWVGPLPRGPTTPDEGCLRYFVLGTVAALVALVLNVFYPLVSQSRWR
# In short: (§1)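 Fragment (200 µM) or vehicle was incubated for 3 h with triplicate HEK293T lysate samples of 495 µg, which were then treated with Biotin-Ahx-Ub-VS at 0.5 µM final for 1 h. Labelled DUBs were enriched on NeutrAvidin, digested with LysC and trypsin, and analysed by diaPASEF LC-MS/MS. Values are average log2 fragment/vehicle ratios from an unpaired t-test on global-median-normalised Spectronaut label-free quantities, using proteins with ≥2 unique peptides.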
# USP24 = USP24 (UniProt Q9UPU5)
# In short: as §1
# USP25 = molecular target: T2, USP25 (UniProt Q9UHP3)
# T2 sequence (whole entry): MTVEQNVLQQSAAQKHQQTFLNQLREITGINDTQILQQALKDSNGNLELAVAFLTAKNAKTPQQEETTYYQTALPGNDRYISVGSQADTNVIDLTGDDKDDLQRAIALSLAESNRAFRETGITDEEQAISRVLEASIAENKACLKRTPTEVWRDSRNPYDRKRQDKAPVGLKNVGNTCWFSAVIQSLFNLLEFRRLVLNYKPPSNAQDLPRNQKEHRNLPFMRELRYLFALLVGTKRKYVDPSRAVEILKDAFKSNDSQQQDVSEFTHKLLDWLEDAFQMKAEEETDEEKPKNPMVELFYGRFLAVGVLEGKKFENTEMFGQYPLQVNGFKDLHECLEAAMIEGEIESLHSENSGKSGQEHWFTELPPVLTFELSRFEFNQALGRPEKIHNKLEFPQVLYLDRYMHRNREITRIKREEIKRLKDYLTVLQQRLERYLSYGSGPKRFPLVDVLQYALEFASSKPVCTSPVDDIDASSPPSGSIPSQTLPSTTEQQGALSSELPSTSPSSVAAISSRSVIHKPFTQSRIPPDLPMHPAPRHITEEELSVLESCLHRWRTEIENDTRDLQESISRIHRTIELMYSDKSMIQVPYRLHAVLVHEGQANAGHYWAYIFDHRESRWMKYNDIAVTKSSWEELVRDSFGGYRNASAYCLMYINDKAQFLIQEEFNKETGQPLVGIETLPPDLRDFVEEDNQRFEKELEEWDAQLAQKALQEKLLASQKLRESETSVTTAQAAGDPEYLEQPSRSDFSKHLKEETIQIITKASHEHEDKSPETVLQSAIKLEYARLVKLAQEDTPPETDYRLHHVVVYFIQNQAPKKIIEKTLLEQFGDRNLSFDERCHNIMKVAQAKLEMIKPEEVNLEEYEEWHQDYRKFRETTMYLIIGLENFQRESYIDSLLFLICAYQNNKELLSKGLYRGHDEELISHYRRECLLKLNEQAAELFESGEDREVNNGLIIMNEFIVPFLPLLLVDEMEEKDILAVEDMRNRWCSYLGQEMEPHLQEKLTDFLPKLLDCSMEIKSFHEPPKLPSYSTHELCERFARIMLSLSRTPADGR
# In short: as §1
# USP28 = molecular target: T3, USP28 (UniProt Q96RU2)
# T3 sequence (whole entry): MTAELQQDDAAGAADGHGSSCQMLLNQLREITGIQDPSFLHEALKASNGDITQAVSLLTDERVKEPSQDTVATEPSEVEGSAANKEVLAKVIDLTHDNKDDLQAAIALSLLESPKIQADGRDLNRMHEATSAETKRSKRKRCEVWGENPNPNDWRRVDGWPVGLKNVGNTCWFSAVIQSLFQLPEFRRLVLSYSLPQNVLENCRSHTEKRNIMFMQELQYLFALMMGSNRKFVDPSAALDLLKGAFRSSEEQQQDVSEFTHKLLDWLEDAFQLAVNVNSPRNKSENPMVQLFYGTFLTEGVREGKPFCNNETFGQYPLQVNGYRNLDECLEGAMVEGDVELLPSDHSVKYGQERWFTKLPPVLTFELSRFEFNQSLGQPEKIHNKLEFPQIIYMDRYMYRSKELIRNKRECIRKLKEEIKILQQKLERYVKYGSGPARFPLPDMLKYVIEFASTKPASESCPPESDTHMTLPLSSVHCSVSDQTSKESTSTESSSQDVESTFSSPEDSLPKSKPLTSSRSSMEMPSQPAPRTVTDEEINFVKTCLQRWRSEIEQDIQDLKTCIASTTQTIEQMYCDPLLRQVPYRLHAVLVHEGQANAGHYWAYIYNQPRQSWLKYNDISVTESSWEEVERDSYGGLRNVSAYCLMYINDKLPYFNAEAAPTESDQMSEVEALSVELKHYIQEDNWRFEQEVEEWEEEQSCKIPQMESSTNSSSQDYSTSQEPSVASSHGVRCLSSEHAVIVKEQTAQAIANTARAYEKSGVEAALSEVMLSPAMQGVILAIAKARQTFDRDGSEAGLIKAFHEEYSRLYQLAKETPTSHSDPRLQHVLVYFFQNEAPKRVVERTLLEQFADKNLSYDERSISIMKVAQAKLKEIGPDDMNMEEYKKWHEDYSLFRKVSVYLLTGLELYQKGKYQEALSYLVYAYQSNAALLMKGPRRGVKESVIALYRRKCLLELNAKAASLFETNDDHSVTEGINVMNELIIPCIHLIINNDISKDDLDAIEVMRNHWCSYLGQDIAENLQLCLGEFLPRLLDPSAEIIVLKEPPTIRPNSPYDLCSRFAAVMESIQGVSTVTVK
# In short: as §1
# Chain of USP24 (Q9UPU5 whole entry): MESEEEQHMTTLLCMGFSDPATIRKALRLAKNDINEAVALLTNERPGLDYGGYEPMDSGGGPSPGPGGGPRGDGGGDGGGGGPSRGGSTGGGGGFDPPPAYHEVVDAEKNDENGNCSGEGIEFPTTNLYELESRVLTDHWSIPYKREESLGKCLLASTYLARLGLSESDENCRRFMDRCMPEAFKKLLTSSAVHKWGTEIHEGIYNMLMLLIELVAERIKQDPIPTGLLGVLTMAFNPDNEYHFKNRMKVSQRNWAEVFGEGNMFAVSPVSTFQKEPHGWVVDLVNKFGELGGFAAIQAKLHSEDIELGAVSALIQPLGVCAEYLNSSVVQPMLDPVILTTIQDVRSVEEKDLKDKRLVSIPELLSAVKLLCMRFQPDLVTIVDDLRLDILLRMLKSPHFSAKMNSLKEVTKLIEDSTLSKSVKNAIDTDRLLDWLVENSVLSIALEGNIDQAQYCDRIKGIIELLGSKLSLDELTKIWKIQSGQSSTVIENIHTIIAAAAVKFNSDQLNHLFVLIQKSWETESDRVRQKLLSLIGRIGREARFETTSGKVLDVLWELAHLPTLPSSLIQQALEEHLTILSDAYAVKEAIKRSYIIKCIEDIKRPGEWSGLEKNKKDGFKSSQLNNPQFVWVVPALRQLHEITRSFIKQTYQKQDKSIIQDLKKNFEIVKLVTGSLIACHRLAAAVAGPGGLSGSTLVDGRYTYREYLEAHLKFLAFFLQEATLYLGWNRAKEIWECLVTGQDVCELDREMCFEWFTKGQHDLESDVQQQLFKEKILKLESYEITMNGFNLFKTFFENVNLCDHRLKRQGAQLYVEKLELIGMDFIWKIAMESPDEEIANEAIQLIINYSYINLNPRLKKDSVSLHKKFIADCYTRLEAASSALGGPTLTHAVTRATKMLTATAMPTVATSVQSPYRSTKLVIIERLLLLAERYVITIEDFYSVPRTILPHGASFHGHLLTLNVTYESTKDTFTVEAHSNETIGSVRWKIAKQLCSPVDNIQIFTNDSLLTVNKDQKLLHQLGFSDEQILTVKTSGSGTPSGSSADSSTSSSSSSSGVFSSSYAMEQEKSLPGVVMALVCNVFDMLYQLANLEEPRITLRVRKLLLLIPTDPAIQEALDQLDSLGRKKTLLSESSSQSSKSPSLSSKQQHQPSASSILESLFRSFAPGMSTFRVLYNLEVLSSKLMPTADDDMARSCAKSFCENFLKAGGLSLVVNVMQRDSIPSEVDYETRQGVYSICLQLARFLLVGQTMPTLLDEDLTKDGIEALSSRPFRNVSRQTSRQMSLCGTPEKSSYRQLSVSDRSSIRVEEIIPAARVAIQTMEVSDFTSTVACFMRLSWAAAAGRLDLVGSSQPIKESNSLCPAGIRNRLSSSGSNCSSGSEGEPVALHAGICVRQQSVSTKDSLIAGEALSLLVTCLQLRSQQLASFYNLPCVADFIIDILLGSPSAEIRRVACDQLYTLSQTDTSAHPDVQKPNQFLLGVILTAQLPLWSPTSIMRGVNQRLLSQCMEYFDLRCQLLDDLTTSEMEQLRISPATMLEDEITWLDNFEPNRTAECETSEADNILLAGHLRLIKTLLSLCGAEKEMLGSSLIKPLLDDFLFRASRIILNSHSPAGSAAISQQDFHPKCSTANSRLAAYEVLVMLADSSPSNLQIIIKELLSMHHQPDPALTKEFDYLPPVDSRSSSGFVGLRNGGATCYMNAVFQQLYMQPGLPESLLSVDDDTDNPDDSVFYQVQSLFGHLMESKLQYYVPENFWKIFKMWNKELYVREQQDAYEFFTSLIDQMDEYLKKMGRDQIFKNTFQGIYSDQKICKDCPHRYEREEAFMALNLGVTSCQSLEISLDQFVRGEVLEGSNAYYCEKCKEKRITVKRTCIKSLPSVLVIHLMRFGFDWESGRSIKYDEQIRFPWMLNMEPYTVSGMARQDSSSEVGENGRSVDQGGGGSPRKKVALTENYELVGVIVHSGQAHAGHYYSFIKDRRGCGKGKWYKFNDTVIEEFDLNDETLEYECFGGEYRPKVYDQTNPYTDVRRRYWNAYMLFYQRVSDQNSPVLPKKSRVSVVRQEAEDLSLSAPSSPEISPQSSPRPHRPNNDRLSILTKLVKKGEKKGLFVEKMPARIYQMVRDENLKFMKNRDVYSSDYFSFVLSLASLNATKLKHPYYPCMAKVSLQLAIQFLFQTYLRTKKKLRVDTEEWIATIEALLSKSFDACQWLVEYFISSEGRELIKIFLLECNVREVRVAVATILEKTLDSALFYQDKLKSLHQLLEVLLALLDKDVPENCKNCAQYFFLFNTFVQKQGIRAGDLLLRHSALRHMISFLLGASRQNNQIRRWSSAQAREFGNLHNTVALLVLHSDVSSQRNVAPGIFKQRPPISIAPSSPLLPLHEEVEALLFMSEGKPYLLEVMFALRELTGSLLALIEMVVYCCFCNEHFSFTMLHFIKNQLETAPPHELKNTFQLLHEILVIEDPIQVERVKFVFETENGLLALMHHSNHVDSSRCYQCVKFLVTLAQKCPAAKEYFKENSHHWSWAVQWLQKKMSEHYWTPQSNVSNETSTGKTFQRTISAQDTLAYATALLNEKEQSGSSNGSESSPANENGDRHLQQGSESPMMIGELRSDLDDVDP
smiles,measurement,setting,value
Cc1ccccc1CN(C)C(=O)CCl,log2 ratio of Biotin-Ahx-Ub-VS probe labelling,USP19,-0.829
same,log2 ratio of Biotin-Ahx-Ub-VS probe labelling,USP24,-1.38 (active)
same,log2 ratio of Biotin-Ahx-Ub-VS probe labelling,USP25,-1.03 (active)
same,log2 ratio of Biotin-Ahx-Ub-VS probe labelling,USP28,-1.35 (active)
